Several values for one entry are separate records, joined by “and”; a condition that tells them apart may be missing. Equal values may be shown once. Hit rate of the full screen: of about 5,500 compounds, about 2,000 (36%) were called active. Roughly 18% stayed inconclusive and do not appear here. Cut-off read from the data, not from the text of the source: active = normalized growth mostly below about 0.91 (no sharp cut-off); inconclusive = no clear call, values can overlap the other calls; inactive = mostly above about 0.92. This is one part of the list.
Assay: chemical genetic growth profiling, strain panel (AID 1159580);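 note: tested at 20 µM; growth read once vehicle control cultures reached saturation at 30 °C; 1 = growth at the plate median or of vehicle wells; lower values mean less growth of the strain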
Conditions: growth OD

Measured: normalized growth

COc1ccc(C(=O)O)cc1OC
inactive: S. cerevisiae deletion strains, locus YAL013W, strain DEP1, hits give low values 1.02 | S. cerevisiae deletion strains, locus YAL021C, strain ccr4, hits give low values 0.981 | S. cerevisiae deletion strains, locus YAL026C, strain drs2, hits give low values 0.996 | S. cerevisiae deletion strains, locus YAL030W, strain snc1, hits give low values 0.995 | S. cerevisiae deletion strains, locus YBL061C, strain skt5, hits give low values 1 | S. cerevisiae deletion strains, locus YBR009C, strain hhf1, hits give low values 1.01 | S. cerevisiae deletion strains, locus YBR021W, strain FUR4, hits give low values 1.02 | S. cerevisiae deletion strains, locus YBR023C, strain chs3, hits give low values 1.01 | S. cerevisiae deletion strains, locus YBR171W, strain sec66, hits give low values 0.996 | S. cerevisiae deletion strains, locus YBR229C, strain ROT2, hits give low values 1 | S. cerevisiae deletion strains, locus YBR231C, strain swc5, hits give low values 0.996 | S. cerevisiae deletion strains, locus YBR279W, strain paf1, hits give low values 0.997 | S. cerevisiae deletion strains, locus YCL011C, strain gbp2, hits give low values 1 | S. cerevisiae deletion strains, locus YCL016C, strain dcc1, hits give low values 1 | S. cerevisiae deletion strains, locus YCL029C, strain bik1, hits give low values 0.992 | S. cerevisiae deletion strains, locus YCL069W, strain vba3, hits give low values 1 | S. cerevisiae deletion strains, locus YCR088W, strain abp1, hits give low values 0.996 | S. cerevisiae deletion strains, locus YDL005C, strain med2, hits give low values 0.996 | S. cerevisiae deletion strains, locus YDL035C, strain GPR1, hits give low values 1.08 | S. cerevisiae deletion strains, locus YDL040C, strain nat1, hits give low values 0.997 | S. cerevisiae deletion strains, locus YDL074C, strain BRE1, hits give low values 1.17 | S. cerevisiae deletion strains, locus YDL101C, strain DUN1, hits give low values 1 | S. cerevisiae deletion strains, locus YDL185W, strain tfp1, hits give low values 0.988 | S. cerevisiae deletion strains, locus YDL192W, strain arf1, hits give low values 1.03 | S. cerevisiae deletion strains, locus YDR001C, strain nth1, hits give low values 0.994 | S. cerevisiae deletion strains, locus YDR069C, strain doa4, hits give low values 1.01 | S. cerevisiae deletion strains, locus YDR101C, strain arx1, hits give low values 1.01 | S. cerevisiae deletion strains, locus YDR137W, strain rgp1, hits give low values 1.02 | S. cerevisiae deletion strains, locus YDR159W, strain sac3, hits give low values 0.964 | S. cerevisiae deletion strains, locus YDR162C, strain NBP2, hits give low values 1.04 | S. cerevisiae deletion strains, locus YDR195W, strain ref2 0.908 | S. cerevisiae deletion strains, locus YDR297W, strain sur2, hits give low values 1 | S. cerevisiae deletion strains, locus YDR318W, strain mcm21, hits give low values 1 | S. cerevisiae deletion strains, locus YDR334W, strain swr1, hits give low values 0.998 | S. cerevisiae deletion strains, locus YDR335W, strain msn5, hits give low values 1 | S. cerevisiae deletion strains, locus YDR388W, hits give low values 1 | S. cerevisiae deletion strains, locus YDR392W, strain spt3, hits give low values 0.984 | S. cerevisiae deletion strains, locus YDR502C, strain sam2, hits give low values 0.991 | S. cerevisiae deletion strains, locus YEL003W, strain gim4, hits give low values 0.992 | S. cerevisiae deletion strains, locus YEL037C, strain rad23, hits give low values 0.989 | S. cerevisiae deletion strains, locus YEL061C, strain CIN8 (second series), hits give low values 0.998 | S. cerevisiae deletion strains, locus YER015W, strain faa2, hits give low values 0.992 | S. cerevisiae deletion strains, locus YER016W, strain bim1, hits give low values 1.01 | S. cerevisiae deletion strains, locus YER110C, hits give low values 0.978 | S. cerevisiae deletion strains, locus YER111C, strain swi4, hits give low values 1.01 | S. cerevisiae deletion strains, locus YER155C, strain BEM2 (second series), hits give low values 0.988 | S. cerevisiae deletion strains, locus YER155C, strain BEM2, hits give low values 0.994 | S. cerevisiae deletion strains, locus YER167W, strain BCK2, hits give low values 0.999 | S. cerevisiae deletion strains, locus YFR010W, strain ubp6, hits give low values 0.993 | S. cerevisiae deletion strains, locus YGL078C, strain dbp3, hits give low values 0.99 | S. cerevisiae deletion strains, locus YGL086W, strain mad1, hits give low values 1.01 | S. cerevisiae deletion strains, locus YGL167C, strain pmr1, hits give low values 0.999 | S. cerevisiae deletion strains, locus YGL173C, strain kem1, hits give low values 0.998 | S. cerevisiae deletion strains, locus YGL227W, strain vid30, hits give low values 1.03 | S. cerevisiae deletion strains, locus YGL240W, strain doc1, hits give low values 0.998 | S. cerevisiae deletion strains, locus YGL248W, strain PDE1, hits give low values 1.05 | S. cerevisiae deletion strains, locus YGL253W, strain hxk2, hits give low values 1.01 | S. cerevisiae deletion strains, locus YGR078C, strain PAC10, hits give low values 1.04 | S. cerevisiae deletion strains, locus YGR135W, strain pre9, hits give low values 0.988 | S. cerevisiae deletion strains, locus YGR252W, strain gcn5, hits give low values 1.03 | S. cerevisiae deletion strains, locus YHR013C, strain ard1, hits give low values 0.978 | S. cerevisiae deletion strains, locus YHR027C, strain rpn1, hits give low values 1.01 | S. cerevisiae deletion strains, locus YHR030C, strain SLT2, hits give low values 1 and 0.99 | S. cerevisiae deletion strains, locus YHR079C, strain IRE1 (second series), hits give low values 0.987 | S. cerevisiae deletion strains, locus YHR079C, strain IRE1, hits give low values 0.961 | S. cerevisiae deletion strains, locus YHR094C, strain hxt1, hits give low values 0.972 | S. cerevisiae deletion strains, locus YHR129C, strain ARP1, hits give low values 1.03 | S. cerevisiae deletion strains, locus YHR142W, strain chs7, hits give low values 1.01 | S. cerevisiae deletion strains, locus YHR200W, strain rpn10, hits give low values 0.993 | S. cerevisiae deletion strains, locus YIL066C, strain RNR3, hits give low values 1.03 | S. cerevisiae deletion strains, locus YIL073C, strain SPO22, hits give low values 1.02 | S. cerevisiae deletion strains, locus YIL125W, strain kgd1, hits give low values 0.992 | S. cerevisiae deletion strains, locus YIR030C, strain dcg1, hits give low values 0.985 | S. cerevisiae deletion strains, locus YJL092W, strain hpr5, hits give low values 0.985 | S. cerevisiae deletion strains, locus YJL095W, strain BCK1 (second series), hits give low values 0.985 | S. cerevisiae deletion strains, locus YJL095W, strain BCK1, hits give low values 1.06 and 0.982 | S. cerevisiae deletion strains, locus YJL115W, strain asf1, hits give low values 0.995 | S. cerevisiae deletion strains, locus YJL129C, strain trk1, hits give low values 1.04 | S. cerevisiae deletion strains, locus YJL134W, strain LCB3, hits give low values 0.995 | S. cerevisiae deletion strains, locus YJL154C, strain vps35, hits give low values 0.992 | S. cerevisiae deletion strains, locus YJL164C, strain tpk1, hits give low values 1 | S. cerevisiae deletion strains, locus YJL166W, strain qcr8, hits give low values 1.01 | S. cerevisiae deletion strains, locus YJL168C, strain set2, hits give low values 0.993 | S. cerevisiae deletion strains, locus YJL187C, strain SWE1 (second series), hits give low values 1.02 | S. cerevisiae deletion strains, locus YJR066W, strain TOR1, hits give low values 0.996 | S. cerevisiae deletion strains, locus YKL009W, strain mrt4, hits give low values 1.02 | S. cerevisiae deletion strains, locus YKL068W, hits give low values 0.983 | S. cerevisiae deletion strains, locus YKL085W, strain MDH1 (second series), hits give low values 0.993 | S. cerevisiae deletion strains, locus YKL085W, strain MDH1, hits give low values 0.993 | S. cerevisiae deletion strains, locus YKL160W, strain elf1, hits give low values 1 | S. cerevisiae deletion strains, locus YKR001C, strain vps1, hits give low values 1.05 | S. cerevisiae deletion strains, locus YKR026C, strain gcn3, hits give low values 1 | S. cerevisiae deletion strains, locus YKR091W, strain srl3, hits give low values 0.996 | S. cerevisiae deletion strains, locus YLL001W, strain dnm1, hits give low values 0.997 | S. cerevisiae deletion strains, locus YLL026W, hits give low values 0.999 | S. cerevisiae deletion strains, locus YLL041C, strain sdh2, hits give low values 0.992 | S. cerevisiae deletion strains, locus YLR027C, strain aat2, hits give low values 1 | S. cerevisiae deletion strains, locus YLR039C, strain RIC1, hits give low values 1.22 | S. cerevisiae deletion strains, locus YLR058C, strain SHM2, hits give low values 1.01 | S. cerevisiae deletion strains, locus YLR102C, strain apc9, hits give low values 0.977 | S. cerevisiae deletion strains, locus YLR113W, strain HOG1, hits give low values 0.982 | S. cerevisiae deletion strains, locus YLR221C, strain rsa3, hits give low values 1.02 | S. cerevisiae deletion strains, locus YLR258W, strain gsy2, hits give low values 1.01 | S. cerevisiae deletion strains, locus YLR262C, strain YPT6 (second series), hits give low values 1.01 | S. cerevisiae deletion strains, locus YLR262C, strain YPT6, hits give low values 1.2 | S. cerevisiae deletion strains, locus YLR268W, strain sec22, hits give low values 1.05 | S. cerevisiae deletion strains, locus YLR320W, strain mms22, hits give low values 1 | S. cerevisiae deletion strains, locus YLR330W, strain CHS5, hits give low values 1.01 | S. cerevisiae deletion strains, locus YLR342W, strain FKS1 (second series), hits give low values 1.07 | S. cerevisiae deletion strains, locus YLR342W, strain FKS1, hits give low values 1 | S. cerevisiae deletion strains, locus YLR357W, strain rsc2, hits give low values 0.981 | S. cerevisiae deletion strains, locus YLR370C, strain arc18, hits give low values 1.01 | S. cerevisiae deletion strains, locus YLR371W, strain rom2, hits give low values 0.991 | S. cerevisiae deletion strains, locus YLR384C, strain iki3, hits give low values 1.01 | S. cerevisiae deletion strains, locus YLR418C, strain cdc73, hits give low values 1.07 | S. cerevisiae deletion strains, locus YML016C, strain PPZ1, hits give low values 1 | S. cerevisiae deletion strains, locus YML032C, strain rad52, hits give low values 0.998 | S. cerevisiae deletion strains, locus YML120C, strain ndi1, hits give low values 1.01 | S. cerevisiae deletion strains, locus YML124C, strain tub3, hits give low values 0.989 | S. cerevisiae deletion strains, locus YMR058W, strain fet3, hits give low values 1 | S. cerevisiae deletion strains, locus YMR078C, strain ctf18, hits give low values 0.982 | S. cerevisiae deletion strains, locus YMR125W, strain sto1, hits give low values 0.985 | S. cerevisiae deletion strains, locus YMR129W, hits give low values 0.93 | S. cerevisiae deletion strains, locus YMR205C, strain PFK2, hits give low values 1 | S. cerevisiae deletion strains, locus YMR223W, strain ubp8, hits give low values 1 | S. cerevisiae deletion strains, locus YMR231W, strain pep5, hits give low values 0.989 | S. cerevisiae deletion strains, locus YMR307W, strain GAS1, hits give low values 1.14 | S. cerevisiae deletion strains, locus YNL067W, strain RPL9B, hits give low values 1.01 | S. cerevisiae deletion strains, locus YNL071W, strain lat1, hits give low values 0.99 | S. cerevisiae deletion strains, locus YNL128W, strain TEP1, hits give low values 1.03 | S. cerevisiae deletion strains, locus YNL183C, strain NPR1, hits give low values 0.921 | S. cerevisiae deletion strains, locus YNL209W, strain ssb2, hits give low values 0.985 | S. cerevisiae deletion strains, locus YNL233W, strain BNI4, hits give low values 1.04 | S. cerevisiae deletion strains, locus YNL248C, strain rpa49, hits give low values 1 | S. cerevisiae deletion strains, locus YNL250W, strain rad50, hits give low values 0.952 | S. cerevisiae deletion strains, locus YNL271C, strain bni1, hits give low values 0.994 | S. cerevisiae deletion strains, locus YNL298W, strain CLA4, hits give low values 0.997 | S. cerevisiae deletion strains, locus YNL307C, strain MCK1, hits give low values 0.975 | S. cerevisiae deletion strains, locus YNL322C, strain KRE1 (second series), hits give low values 0.986 | S. cerevisiae deletion strains, locus YNR049C, strain mso1, hits give low values 0.987 | S. cerevisiae deletion strains, locus YNR052C, strain pop2, hits give low values 0.969 | S. cerevisiae deletion strains, locus YOL006C, strain TOP1, hits give low values 1.36 | S. cerevisiae deletion strains, locus YOL012C, strain htz1 0.898 | S. cerevisiae deletion strains, locus YOL147C, strain pex11, hits give low values 0.997 | S. cerevisiae deletion strains, locus YOR001W, strain rrp6, hits give low values 1.02 | S. cerevisiae deletion strains, locus YOR061W, strain CKA2, hits give low values 1.01 | S. cerevisiae deletion strains, locus YOR069W, strain VPS5, hits give low values 0.996 | S. cerevisiae deletion strains, locus YOR070C, strain gyp1, hits give low values 1 | S. cerevisiae deletion strains, locus YOR080W, strain dia2, hits give low values 0.996 | S. cerevisiae deletion strains, locus YOR083W, strain WHI5, hits give low values 0.996 | S. cerevisiae deletion strains, locus YOR106W, strain vam3, hits give low values 1.02 | S. cerevisiae deletion strains, locus YOR136W, strain idh2, hits give low values 0.995 | S. cerevisiae deletion strains, locus YOR144C, strain elg1, hits give low values 0.978 | S. cerevisiae deletion strains, locus YOR184W, strain ser1, hits give low values 1.07 | S. cerevisiae deletion strains, locus YOR231W, strain MKK1, hits give low values 0.979 | S. cerevisiae deletion strains, locus YOR265W, strain rbl2, hits give low values 0.995 | S. cerevisiae deletion strains, locus YOR270C, strain vph1, hits give low values 1.02 | S. cerevisiae deletion strains, locus YOR290C, strain snf2, hits give low values 1.02 | S. cerevisiae deletion strains, locus YOR316C, strain cot1, hits give low values 1.01 | S. cerevisiae deletion strains, locus YPL051W, strain arl3, hits give low values 0.993 | S. cerevisiae deletion strains, locus YPL078C, strain atp4, hits give low values 1 | S. cerevisiae deletion strains, locus YPL106C, strain sse1, hits give low values 0.975 | S. cerevisiae deletion strains, locus YPL240C, strain hsp82, hits give low values 1 | S. cerevisiae deletion strains, locus YPL256C, strain CLN2, hits give low values 0.973 | S. cerevisiae deletion strains, locus YPR119W, strain clb2, hits give low values 1 | S. cerevisiae deletion strains, locus YPR141C, strain kar3, hits give low values 0.976 | S. cerevisiae deletion strains, locus YPR163C, strain tif3, hits give low values 1.01 | S. cerevisiae deletion strains, locus YPR167C, strain met16, hits give low values 1.02 | S. cerevisiae deletion strains, strain wtn01, hits give low values 1.01 | S. cerevisiae strains, strain wild type, hits give low values 1.06
